RORgamma inh: blocks mouse ROR gamma transcriptional activity | Drosophila S2 Gal4-RORgamma UAS-luciferase reporter, 20 h | Potency, µM (doses to about 53.6 µM), inactives show at the highest dose activity change, negative = inhibition, usual class: inhibitors | 310,000 tested, 5.4% active; also: nearly all actives have a fitted effect of over 60% in size
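Drosophila S2 cells stably expressing Gal4-DBD/mouse RORγ fusion under metallothionein promoter plus UAS-luciferase; compound 1 h, then 700 uM CuSO4 induction for 20 h at ambient temperature; inhibition read as reduced luminescence.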
VP16 counter: counter-screen for ROR gamma inhibitors: Gal4-VP16 reporter; Drosophila S2 Gal4-VP16 UAS-luciferase, luminescence, 20 h; Potency, µM (doses to about 53.6 µM), for inactives: at the top dose activity, negative = inhibition, actives largely listed as inhibitors; 310,000 tested, 3.5% active; AID 2546;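 also: Gal4-VP16 expression switched on by copper sulfate through the metallothionein promoter; nearly all actives have a fitted effect of over 50% in size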
TDP1 cell CPT: DT40-hTDP1 cell growth loss with CPT; chicken DT40 Tdp1-/-;hTDP1 cells + 20 nM CPT, ATP luminescence, 48 h; Potency, µM (doses to about 46.2 µM), for inactives: at the top dose activity change, negative = growth inhibition, actives largely listed as inhibitors; 420,000 tested, 12% active; also: nearly all actives have a fitted effect of over 55% in size
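Chicken DT40 Tdp1-/- cells stably complemented with human TDP1 were seeded at 400 cells/well in medium containing 20 nM camptothecin, exposed to pin-transferred compounds, and grown at 37 °C for at least 48 hr. Viability was read as ATP luminescence.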
ELG1 DNA repair: ELG1-dependent DNA repair inhibition; HEK293T ELG1-luciferase reporter, luminescence, 16 h; DNA damage induced by 5-fluorouridine; Potency, µM (top dose mostly 46.1 µM), without a hit: top-dose activity change, negative = inhibition, actives largely listed as inhibitors; 330,000 tested, 2.3% active; also: nearly all actives have a fitted effect of over 55% in size
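Cells (2,000 per well) received 5-fluorouridine plus test compound or DMSO and were incubated 16 hr at 37 °C, 5% CO2. Luciferase activity was read by luminescence 30 min after ONE-Glo addition; signal suppression marked inhibition of damage-induced ELG1 function.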
12-LOX inh: ALOX12 (human) lipoxygenase inhibition; purified 12hLO, xylenol orange hydroperoxide absorbance; Potency, µM (series often up to 108 µM), for inactives: at the top dose activity change, negative = inhibition, usual class: inhibitors; 580,000 tested, 1.1% active
Target sequence (P18054 whole entry, looked up): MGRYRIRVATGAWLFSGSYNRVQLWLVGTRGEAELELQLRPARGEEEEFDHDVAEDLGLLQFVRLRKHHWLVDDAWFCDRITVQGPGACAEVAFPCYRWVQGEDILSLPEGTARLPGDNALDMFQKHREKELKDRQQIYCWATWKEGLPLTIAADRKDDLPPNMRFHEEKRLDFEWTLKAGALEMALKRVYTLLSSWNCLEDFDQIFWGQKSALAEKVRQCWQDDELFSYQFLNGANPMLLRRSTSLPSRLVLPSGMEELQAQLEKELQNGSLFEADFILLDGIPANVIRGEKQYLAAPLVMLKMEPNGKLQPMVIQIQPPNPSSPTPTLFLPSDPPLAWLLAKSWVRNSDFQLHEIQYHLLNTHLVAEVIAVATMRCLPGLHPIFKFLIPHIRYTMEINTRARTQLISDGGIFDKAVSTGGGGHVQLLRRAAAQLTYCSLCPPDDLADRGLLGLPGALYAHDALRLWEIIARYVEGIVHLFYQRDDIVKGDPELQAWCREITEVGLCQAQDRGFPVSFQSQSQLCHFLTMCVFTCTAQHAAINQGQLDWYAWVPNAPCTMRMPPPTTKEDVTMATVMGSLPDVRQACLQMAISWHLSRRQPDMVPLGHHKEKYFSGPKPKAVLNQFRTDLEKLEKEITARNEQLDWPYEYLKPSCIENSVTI
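Purified human 12hLO at 150 nM in 25 mM Hepes, 0.01% Triton X-100, pH 7.0, preincubated 15 min at room temperature with compound. Reaction started with 40 uM arachidonic acid, 30 min at room temperature. Hydroperoxide measured by Fe-xylenol orange, 573/405 nm absorbance ratio.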
TDP1 cell noCPT: qHTS for Inhibitors of human tyrosyl-DNA phosphodiesterase 1 (TDP1): qHTS in cells in absence of CPT; DT40 Tdp1-/- hTDP1 cells, no CPT, ATP luminescence, 48 h; Potency, µM (highest dose often 46.2 µM), for inactives: top-dose activity change, negative = growth inhibition, usual class: inhibitors; 420,000 tested, 15% active; also: nearly all actives have a fitted effect of over 55% in size
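Chicken DT40 Tdp1-/- cells complemented with human TDP1, screened without camptothecin (DMSO vehicle only), 400 cells/well. Compounds pin-transferred, cells incubated at 37 °C for at least 48 hr. Growth read as ATP-dependent luminescence (CellTiter-Glo, 30 min at RT).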
The depositor's hits bear a star; ? = inconclusive; · = no result shown; [ ] = another dose, or the depositor's remark. Most compounds without a hit are left out; they make up all but 15% or so of the library. Calls follow the shape of the dose curve; as a rule, active = well fitted curve in the direction sought with a large enough effect; inconclusive = small, poorly fitted or top-dose-only effect, or another doubt; inactive = no such curve, though single readings can be large; an effect the other way counts as inactive or inconclusive. % is scaled to controls: 0 for no effect and ±100 for the full control effect; potency is read from the fitted curve at half-maximal effect.

SMILES	RORgamma inh	VP16 counter	TDP1 cell CPT	ELG1 DNA repair	12-LOX inh	TDP1 cell noCPT
CCOC(=O)Cc1csc(NC(=O)/C=C\c2ccccc2)n1	5%	-5%	?	?	-6%	?
O=C(CN1CCN(c2ccccc2O)CC1)Nc1ccccc1C(=O)NCCc1ccccc1	·	·	23µM*	?	?	16µM*
COc1cc(C(=O)N(C(C)C)C2CCCCC2)cc(OC)c1OC	·	·	12µM*	·	-14%	10µM*
CCOC(=O)c1sc(N/N=C/c2cccc(C)c2)nc1C	7.9µM*	?	?	?	-13%	?
COC(=O)c1ccc(Nc2nc(C)cc(C)n2)cc1	-32%	?	-3%	9%	3%	-7%
CCn1c(COc2ccc(=O)n(-c3ccccc3)n2)nnc1SCc1ccc(C)cc1	29%	6%	-28%	4%	-1%	?
CCCN1CCC2(CCN([S+](=O)([O-])c3cccs3)CC2)Oc2ccccc21	·	·	·	·	-3%	·
O=C(Nc1cccc(C(F)(F)F)c1)Nc1cccs1	·	·	?	·	?	21µM*
CN(C)CCN1CCCN(C(=O)CCc2ccccc2)c2ccccc21	·	·	·	·	14%	·
CC(C)c1nnc(NC(=O)C(Oc2ccccc2)c2ccccc2)s1 (stereo not drawn)	·	·	·	·	-11%	·
CC(=O)NC(=S)Nc1ccc(NC(=O)c2cccc(Cl)c2)cc1	·	·	·	·	41%	·
CC(C)(C)c1ccc(CC(=O)N2CCC2(C)C(=O)Nc2cccc3c2CCCC3)cc1 (stereo not drawn)	·	·	?	·	-19%	?
O=C(CNc1cccc(Br)c1)Nc1ccc(S(=O)(=O)N2CCCCC2)cc1	·	·	21µM*	·	0%	?
CC(=O)c1ccc(OCC(=O)c2cc(C)n(-c3ccc4c(c3)OCO4)c2C)cc1	?	10µM*	23µM*	?	0%	10µM*
Oc1ccc(Br)cc1-c1cc(-c2ccccc2Cl)[nH]n1	2.8µM*	-28%	?	?	-1%	?
Cc1[nH]c2ccccc2c1C(=O)C(=O)N1CC(C)OC(C)C1 (stereo not drawn)	-30%	-2%	-1%	-2%	10%	-8%
Cc1ccc(NC(=S)/C(=C(\[O-])c2ccc(C)c([N+](=O)[O-])c2)[n+]2ccccc2)cc1C	18%	-3%	·	?	·	·
COc1cccc(-c2onc3ccc(C(=O)/C=C/N(C)C)cc23)c1	14%	6%	?	?	?	16µM*
Cc1[nH]c2ccccc2c1N=Nc1ccc(F)cc1	?	?	?	-5%	?	?
C=CCNc1nc(-c2cc3ccccc3o2)cs1	-33%	?	-20%	?	50µM*	-18%
CC(c1cccs1)N(C)Cc1cccnc1 (stereo not drawn)	·	·	·	·	1%[176 µM]	·
Cc1ccc(Cn2cc(/C=N/Nc3ccc([N+](=O)[O-])cn3)c3ccccc32)cc1	11µM*	7.9µM*	?	-16%	-6%	16µM*
O=C(Nc1nnc(-c2ccccn2)o1)c1cccc(Br)c1	0.5µM*	0.89µM*	21µM*	11%	0%	?
O=C(Nc1cc(C(F)(F)F)ccc1Cl)C(F)(F)C(F)(F)C(F)(F)C(F)(F)C(=O)Nc1cc(C(F)(F)F)ccc1Cl	·	·	·	·	-23%	·
COc1cc(NC(=O)c2cccc3c(-c4cnn(C)c4)coc23)cc(OC)c1OC	·	·	4.6µM*	·	-11%	3.3µM*
CCOC(=O)Cn1c(COc2ccccc2OC)[n+](C)c2ccccc21	·	·	?	·	53%	-5%
CCCc1ccc(NC(=O)CC2(C(=O)O)CCCC2)cc1	·	·	·	·	2%	·
